# High-throughput results as filed in PubChem BioAssay.
# Beta apoptosis: beta cell apoptosis inhibition | 300,000 tested, 0.8% active | protection from apoptosis, % (test concentration not listed) | AID 435005 | INS-1E cytokine-induced death, ATP luminescence, 48 h; percent of positive-control rescue, neutral wells zero;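 active means Every replicate reaches about 75%, or at least half do and their mean reaches it too, limit read from the data; inconclusive means At least half of replicates reach the limit but their mean does not; inactive means Under half of replicates reach the limit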;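 further: 0% = cytokine-treated negative control wells and 100% = positive control rescue; higher means more ATP so stronger rescue from cytokine killing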
# CSC inhib: cancer stem cell inhibition; inhibition, % at 7.5 µM; cancer stem cell-like cells viability, luminescence; 300,000 tested, 1.1% active; AID 2717; in the data active means inhibition above about 75%; inconclusive means no clear call, values can overlap the other calls; tested in HMLE shEcad cells
# MPTP inh: permeability transition pore inhibition; isolated mouse mitochondria, Ca2+ swelling absorbance, 30 min; inhibition, % at 10 µM; 360,000 tested, 1.4% active; AID 602449;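 active means inhibition of 50% or more, scaled per plate between neutral and stimulator controls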;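 further: 0% = DMSO wells given calcium and 100% = 1 mM EGTA wells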
# SKKanGAS inh: SKKanGAS growth inhibition. AID 1662. 300,000 tested, 1.3% active. inhibition, % at 7.5 µM. S. pyogenes SKKanGAS, kanamycin growth, BacTiter-Glo, 6 h;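 active means mean replicate score, as percent of positive control median, at least 50; inconclusive means mean below 50 but one replicate at or above 50; inactive means mean and every replicate below 50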;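 further: strain carries kanamycin resistance gene driven by streptokinase promoter and grows in 40 µg/ml kanamycin; loss of luminescence reflects streptokinase promoter inhibition or plain growth inhibition; 0% = median of DMSO wells and 100% = positive control at its reference dose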
# NR3A LBD binder: NR3A (human) ligand-binding domain modulation. NR3A LBD differential scanning fluorimetry, Tm shift; 0% = protein alone, 100% = glycine-bound protein. Tm shift relative to glycine control, % at 25 µM. 340,000 tested, 2.5% active;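 active means melting temperature shift of at least 10% of the positive control shift, at one fixed dose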
# Mdm2-MdmX inh: human Mdm2/MdmX binding inhibition; SaOS-2 split-luciferase Mdm2/MdmX complementation, luminescence; O15151+Q00987; AID 485346; 330,000 tested, 3% active; inhibition, % at 8 µM;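 active means inhibition of at least 50% at 8 µM in the primary screen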
# Mdm2-MdmX conf: human Mdm2/MdmX binding inhibition, confirmed. shares compounds with Mdm2-MdmX inh. luminescent assay. inhibition, % at 8 µM. 10,000 tested, 55% active; in the data active means inhibition above about 40%
# FLuc counter: counter-screen for Mdm2/MdmX inhibitors: full-length luciferase; shares compounds with Mdm2-MdmX inh; AID 504607; inhibition, % at 8 µM; 6,200 tested, 77% active; SaOS-2 full-length luciferase counterscreen, luminescence;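 active means mean inhibition at 8 µM reaching about 37%, which flags the compound as non-specific, limit read from the data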;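 further: p53-null SaOS-2 cells with luciferase driven by a doxycycline-inducible promoter; compound on cells about two nights before reading with doxycycline added after day one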
# MPTP counter: mitochondrial membrane potential, counter-screen. shares compounds with MPTP inh. isolated mitochondria, Rhodamine 123 fluorescence. inhibition, % at 10 µM. 5,000 tested, 78% active. AID 624504; in the data active means inhibition above about 22%;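 further: 0% = DMSO vehicle and 100% = positive control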
# MPTP swell DR: MPTP inhibition, dose response swelling confirmation; shares compounds with MPTP inh; isolated mitochondria swelling, absorbance; IC50, µM; 780 tested, 58% active; in the data active means IC50 below about 20 µM
# MPTP cs DR: counter-screen for mitochondrial permeability transition pore inhibitors, dose response. shares compounds with MPTP inh. isolated mitochondria counterscreen, fluorescence read-out. IC50, µM. 780 tested, 49% active; in the data active means IC50 below about 80 µM
# Starred values were filed as active, the others as inactive; u = inconclusive; x = not tested or not shown; ! = not confirmed by another sample. The list is not random: actives were taken first. Their share in the collection is about 6.9%.
SMILES,Beta apoptosis,CSC inhib,MPTP inh,SKKanGAS inh,NR3A LBD binder,Mdm2-MdmX inh,Mdm2-MdmX conf,FLuc counter,MPTP counter,others
CC1CCN(C(=O)c2ccccc2SCC(=O)NCC2CCCCC2)CC1,-4,-6,-1,-4,1,2,x,x,x,
CC(=O)Oc1ccc(N2C(=O)C3C4C=CC(CC4)C3C2=O)cc1[N+](=O)[O-] (centres undefined),-4,-6,0,4,0,10,x,x,x,
O=C(Nc1ccccc1)Nc1ccc(Br)c(Cl)c1,59,40,79*,4,30*,87*,44*,48*,85*,
C=CCOC(=O)C1=C(C)NC(SCC(=O)Nc2ccc(C)c(Cl)c2)=C(C#N)C1c1ccco1 (centres undefined),5,-2,72*,6,20*,63*,51*,46*,77*,
Cc1cc(Cl)ccc1N(CC(=O)NCc1ccccc1)S(C)(=O)=O,1,-8,0,20,1,15,x,x,x,
O=C(NC1CCOC1=O)c1ccccc1 (centres undefined),x,x,-1,x,-1,x,x,x,x,
O=C(NC(NC(=S)Nc1ccc(Cl)c(Cl)c1)C(Cl)(Cl)Cl)c1ccco1 (centres undefined),10,66,100*,74*,9,59*,40,74*,100*,
Cc1cc(Br)cc(/C=N/NC(=O)c2ccc3c(c2)OCO3)c1O,88*,84*,65*,84*,6,68*,67*,33,49*,
O=C(NC1CCCC1)c1sc(=S)n2c1[nH]c(=O)c1ccccc12,6,58,87*,30,-9,57*,9,x,97*,
CC12CCC(C)(c3nc4ccccc4nc31)C2(C)C,-3,66,-2,2,-2,34,x,x,x,
COc1ccc2sc(N(CCCN(C)C)C(=O)c3ccc(S(=O)(=O)N4CCCc5ccccc54)cc3)nc2c1,x,3,86*,24,-10,80*,44*,64*,-19,
Cc1cc(C)nc(/N=C(\N)Nc2ccc(OCCC(C)C)cc2)n1,52,48,100*,3,-1,66*,49*,53*,91*,
Cc1ccc(-c2cc(C(=O)NCCCN3CCOCC3)c3ccc(Cl)c(C)c3n2)cc1,33,26,1,11,-15,50*,42*,75*,x,
COc1ccc(NC(=O)c2cc([N+](=O)[O-])ccc2O)cc1,57,82*,92*,74*,3,81*,76*,53*,95*,
Fc1ccc(-[n+]2nc(Nc3ccccc3)sc2-c2c3ccccc3cc3ccccc23)cc1,67,103*,92*,57*,-12,100*,90*,42*,111*,
Cc1c(CCOC(=O)C2C3CC4CC(C3)CC2C4)sc[n+]1CC(=O)c1ccc(Br)cc1 (centres undefined),52,108*,100*!,50*,-4,67*,16,x,-3,MPTP swell DR=3.7*;MPTP cs DR=21*
Nc1ccc(N=Nc2ccccc2O)c(N)c1,-1,41,1,10,6,-95,x,x,x,
O=C(Nc1ccc(C(F)(F)F)cc1)c1cc(-c2cccnc2)nc2ccc(Br)cc12,24,25,78*,8,34*,57*,1,x,2,MPTP swell DR=13*;MPTP cs DR=7.1*
Cc1cc(C)c2oc(C(=O)Nc3ccc(S(=O)(=O)N4CCCC(C)C4)cc3)cc(=O)c2c1 (centres undefined),17,x,17,19,-9,29,x,x,x,
